The source made the active and inactive calls. The calls were made as follows: active = hit-call score of the fitted dose curve at least 0.9, where 1 is the maximum; inactive = score below 0.9.
Test: ATG_ISRE_CIS: Attagene CIS-FACTORIAL HepG2 Assay for human Interferon Regulatory Factor 1 (IRF1) binding to an Interferon-Stimulated Response Element (ISRE) (AID 2282948)
Settings: HepG2 ISRE cis-reporter (Attagene), mRNA transcription readout; actives raise or lower the signal
Procedure: ATG_CIS is a cell-based, multiplexed-readout assay that uses HepG2, a human liver cell line, with measurements taken at 24 hours after chemical dosing in a 24-well plate.ATG_ISRE_CIS is one of 52 assay component(s) measured or calculated from the ATG_CIS assay. It is designed to make measurements of mRNA induction, a form of inducible reporter, as detected with fluorescence intensity signals by Reverse transcription polymerase chain reaction (RT-PCR) and Capillary electrophoresis technology.Data from the assay component ATG_ISRE_CIS was analyzed into 1 assay endpoint. This assay endpoint, ATG_ISRE_CIS, was analyzed with bidirectional fitting relative to DMSO as the negative control and baseline of activity. Using a type of inducible reporter, measures of mRNA for gain or loss-of-signal activity can be used to understand the reporter gene at the transcription factor-level as they relate to the gene IRF1. Furthermore, this assay endpoint can be referred to as a primary readout, because this assay has produced multiple assay endpoints where this one serves a reporter gene function. To generalize the intended target to other relatable targets, this assay endpoint is annotated to the dna binding intended target family, where the subfamily is interferon regulatory factors.
Human liver HepG2 cells are transiently transfected with multiple reporter transcription units (MRTUs) in 6-well plates using FuGene 6 reagent (Roche; 3 ml FuGene/1 mg DNA). The MRTU constructs are regulated by a cis-regulating element (promoter). […] A major difference between the CIS and TRANS system is that in CIS activities of endogenous TFs are measured, whereas the TRANS assay evaluates changes in activities of exogenous, chimeric NR-Gal4 proteins. […] At the end of 24 hour incubation, total RNA was isolated using TriZol reagent (Invitrogen). The isolated RNA is then reverse-transcribed using oligo(dT) primer and Mo-MLV reverse transcriptase (Invitrogen) with DNAse I (Ambion) treatment for 30 min. The one-tenth of the produced cDNA was amplified by PCR using Taq DNA polymerase (Invitrogen) and two reporter sequence-specific primers. The PCR products were fluorescently labeled by primer extension with 6-arboxyfluorescein (6-FAM) 5'-labeled reporter sequence-specific primer (2 min at 95 C, 20 s at 68 C and 10 min at 72 C) and these products were digested with 5U of HpaI (New England Biolabs) for 2h at 37 C. The fragments were purified using Qiaquick PCR columns (Qiagen), analyzed on an ABI 3130xL genetic analyzer (Applied Biosystems) with peak positions identified by using a set of X-rhodamine (ROX)-labeled MapMarker1000 molecular weight standards (BioVentures). The raw capillary electrophoresis data was processed using Attagraph software (Attagene).
With `OCCOCCOCCOCCO` the outcome was “inactive”. With `O=[N+]([O-])c1ccc(C=Cc2ccc([N+](=O)[O-])cc2S(=O)(=O)O)c(S(=O)(=O)O)c1` the outcome was “inactive”. For `Cc1ccc(Nc2ccc(O)c3c2C(=O)c2ccccc2C3=O)cc1`, the outcome was “inactive”. In the case of `O=C(O)Cc1cccc2ccccc12`, the outcome is reported as “inactive”. With `CCCCC(CC)COC(=O)/C=C\C(=O)OCC(CC)CCCC` (stereo not given) the outcome was “inactive”. In the case of `CCCCNC(=O)NS(=O)(=O)c1ccc(C)cc1`, the outcome is reported as “inactive”. In the case of `COc1cc(C=O)ccc1OC(=O)C(C)C`, the outcome is reported as “inactive”. With `OCCOc1cccc(OCCO)c1` the outcome was “inactive”. In the case of `O=C(COc1ccc(Cl)cc1)N1CCN(Cc2ccc3c(c2)OCO3)CC1`, the AC50 is reported as 58 µM (active). With `CCCCC(CC)COCCC#N` (stereo not given) the outcome was “inactive”. With `CCCCCCOC(=O)CC` the outcome was “inactive”. With `O=C(OCc1ccccc1)C(=O)OCc1ccccc1` the outcome was “inactive”. In the case of `CNC(=O)Oc1ccc2c(c1)[C@]1(C)CCN(C)[C@@H]1N2C`, the outcome is reported as “inactive”. In the case of `CC(C=O)Cc1ccc(C(C)C)cc1` (stereo not given), the outcome is reported as “inactive”. With `Clc1ccc2c(c1)C(N1CCNCC1)=Nc1ccccc1O2` the outcome was “inactive”. In the case of `CCCCCCCCCCC(CO)CCCCCCCC` (stereo not given), the outcome is reported as “inactive”. With `Cc1ccc(C(C)C)cc1O` the outcome was “inactive”. In the case of `O=C[C@H](O)[C@H](O)[C@H](O)CO`, the outcome is reported as “inactive”. In the case of `O=C(O)c1snc(Cl)c1Cl`, the AC50 is reported as 136 µM (active). In the case of `C=CC(C)(O)CCC=C(C)CCC=C(C)C` (stereo not given), the AC50 is reported as 170 µM (active). For `COc1ccc(Nc2ccccc2)c(C)c1`, the outcome was “inactive”. In the case of `CC1CC(OC(=O)c2ccccc2O)CC(C)(C)C1` (stereo not given), the outcome is reported as “inactive”. For `O=S(=O)(O)NC1CCCCC1`, the outcome was “inactive”. In the case of `Clc1cccc(Cl)n1`, the outcome is reported as “inactive”. With `CCCC[n+]1ccccc1` the outcome was “inactive”. In the case of `C=CC(=O)OCC(O)COc1ccccc1` (stereo not given), the AC50 is reported as 27.4 µM (active). With `Cc1ccc2sc3cccc(C)c3c2c1` the outcome was “inactive”. With `CCCCCC(=O)OCCc1ccccc1` the outcome was “inactive”. For `CC(O)C(C)O` (stereo not given), the outcome was “inactive”. For `O=C(O)c1ccc([N+](=O)[O-])cc1`, the outcome was “inactive”. With `CCCCCCCCCCCCCCCC(=O)OC[C@H](O)[C@H]1OC(=O)C(O)=C1O` the outcome was “inactive”. In the case of `COc1nc(C)nc(N)n1`, the outcome is reported as “inactive”. With `CCC(C)CCCC(C)(C)O` (stereo not given) the outcome was “inactive”. For `O=C1CCCCCCCCCCOCCCCO1`, the outcome was “inactive”. In the case of `C=C(C)C(=O)O[C@H]1C[C@@H]2CC[C@@]1(C)C2(C)C`, the outcome is reported as “inactive”. With `NC(=O)Nc1ccc(Cl)cc1` the outcome was “inactive”. With `C=C(C)[C@@H]1CCC2=CC(=O)C[C@@H](C)[C@]2(C)C1` the outcome was “inactive”. For `O=c1[nH]c(=O)n([C@H]2CCCO2)cc1F`, the outcome was “inactive”. In the case of `CCCCCC(CO)CCC` (stereo not given), the outcome is reported as “inactive”. In the case of `CCCCCCCCCOC(C)=O`, the outcome is reported as “inactive”.
